# Artemis inh – Artemis endonuclease inhibitors, primary screen, biochemical, fluorescence intensity, FAM/BHQ-1 hairpin substrate | inhibition, % at 10 µM | 0.78% of 30,000 active | Protein artemis (Homo sapiens), Q96SD1 | recombinant Artemis, quenched FAM hairpin cleavage fluorescence;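 active means at 10 µM dose, at least 30% inhibition, measured as corrected fluorescence normalized to stimulator and neutral control wells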
# An asterisk follows results filed as active. The entries come from a sample that favours hits as a whole.
SMILES,Artemis inh
Cc1noc(C)c1CSc1nc2ccccc2nc1NS(=O)(=O)c1ccc(Cl)cc1,33*
O=C(COC(=O)C1CC(=O)N(c2ccc3c(c2)OCCO3)C1)Nc1ccc2c(c1)CCC2 (centres undefined),-7
Cc1cc(-c2csc(N)n2)c(C)n1C,32*
Clc1ccc(-n2cccc2/C=N/n2cnnc2)cc1,-2
O=S(=O)(Nc1nc2ccccc2nc1NCc1ccco1)c1ccc(Cl)cc1,13
Cc1ccc2[nH]c(=O)c(CN(Cc3ccc4c(c3)OCO4)Cc3nnnn3Cc3ccco3)cc2c1,35*
Cc1nnc(C)n1/N=C/c1cccn1C,2
CC(C)/C=C1\CCCCC1N(C)C(=O)NC(C)C (centres undefined),-9
O=S(=O)(Cc1ccccc1)c1cnc2ccccc2n1,-9
COc1ccc(OC)c(NC(=O)C2COc3ccccc3O2)c1 (centres undefined),-1
CCCOc1ccc(-c2nnc(N)s2)cc1,0
Cc1sc2nc(SCc3nc(-c4ccccc4)no3)n(-c3ccccc3)c(=O)c2c1C,-9
Cc1[nH]n2c(=O)c3c(nc2c1-c1ccc(Cl)cc1)CCC3,8
CCOC(=O)c1ccc(NC2=CC(=O)C(=O)c3ccccc32)cc1,66*
CC(C)Oc1ccc(N2CC(C(=O)Nc3ccc(N4CCOCC4)cc3)CC2=O)cc1 (centres undefined),-2
COc1ccc(C(=O)c2c(C(F)(F)F)oc3c2C(=O)c2ccccc2C3=O)cc1OC,36*
CCOC(=O)C1CCCN(C(=O)Cc2ccc(Cl)cc2)C1 (centres undefined),-2
CCOC(=O)c1c(NC(=O)CSc2nnnn2-c2ccccc2)sc2c1CCC(C)C2 (centres undefined),-4
COC(=O)c1ccc(NC(=O)CSc2nccn2CCc2ccccc2)cc1,-2
COc1cccc(NC(=O)c2cn(C)c(=O)c3cc(OC)c(OC)cc23)c1,-7
CN=C1CC(SC)=C1c1ccc(C)cc1,1
CCCC(=O)Nc1ccc(N2CCOCC2)cc1,-13
CCOc1ccc(OCC)c(NC(=O)C2CCCN(S(=O)(=O)c3cccs3)C2)c1 (centres undefined),-2
N#Cc1c(-c2ccccc2)c(-c2ccccc2)nn(CC(=O)NNC(=O)Nc2ccc(Cl)c(Cl)c2)c1=O,30*
C=CCSC1=N/C(=C\c2ccc(C)o2)C(=O)S1,2
SMILES,Artemis inh
COC(=O)c1cc(-c2c[nH]c3ccccc23)n[nH]1,-4
CCCCCCn1c(N2CCN(c3cccc(Cl)c3)CC2)nc2c1c(=O)[nH]c(=O)n2C,35*
CC1=C(C(=O)Nc2cccc(C)n2)C(c2ccc3c(c2)OCO3)C2=C(CC(c3ccco3)CC2=O)N1 (centres undefined),1
COc1ccc2c(c1)[nH]c1c(=O)n(CCCn3ccnc3)cnc12,-7
O=C1c2ccncc2C(=O)N1Cc1cccc(Cl)c1,4
Cc1ccc(C)c(S(=O)(=O)Nc2ccccc2C(=O)Nc2ccccc2N2CCOCC2)c1,15
COC(=O)CSc1nnc(CNS(=O)(=O)c2ccc(Cl)cc2)n1C,0
CSC1=N/C(=C\c2ccc(C)cc2)C(=O)S1,-1
O=C(CSc1ncn[nH]1)NCCC(c1ccccc1)c1ccccc1,-2
Cc1ccc(OCCOCCn2ccnc2)c(Br)c1,-10
Cc1[nH]n2c(=O)c3c(nc2c1-c1ccccc1)CCC3,-1
CCCN(CCC)CC(=O)Nc1cccc2c1OCO2,-1
COc1ccc(NC(=O)c2cccs2)cc1,-5
CCN1CCCC1CNS(=O)(=O)c1ccc(C(=O)Nc2ccccc2)cc1 (centres undefined),2
Oc1ccccc1C1=Nc2ncnn2C(c2ccc(F)cc2)C1 (centres undefined),0
COc1cccc(/C=N/NC(=O)c2c(-c3ccccc3)noc2C)c1O,7
CC(c1nnc(SCC(=O)N2CC(=O)Nc3ccccc32)n1Cc1ccccc1)N(C)C (centres undefined),5
CCOc1cccc(C(=O)NC(=S)Nc2ccc(N3CCCC3)cc2)c1,43*
Cc1ccc(-c2cc(C(=O)NCCCn3ccnc3)c3cc(Br)ccc3n2)o1,31*
COc1ccc(C2CC(c3ccccc3)n3nc(NC(=O)c4cccs4)nc3N2)cc1 (centres undefined),59*
Cc1nn(-c2ccc(F)cc2)c2sc(C(=O)N3CCCCCC3)cc12,6
N#Cc1c(N2CCCCC2)nc(N)c2c(N)nc3c(c12)CC(c1ccccc1)O3 (centres undefined),13
CC(C)Cn1cnc2c(c(-c3ccccc3)c(-c3ccccc3)n2Cc2ccco2)c1=N,23
COc1ccc(Cl)cc1NC(=O)C(C)Sc1n[nH]c(N)n1 (centres undefined),0
COC(=O)c1c(C)[nH]c(C(=O)C(C)Sc2nnc(-c3cc(OC)c(OC)c(OC)c3)o2)c1C (centres undefined),6
SMILES,Artemis inh
CC1CC(C)CN(C(=O)Cn2c(=O)n(CCCCC(=O)NCc3ccco3)c(=O)c3ccccc32)C1 (centres undefined),-5
O=c1ccc(/C=C/c2ccccc2)nn1Cc1ccccc1Cl,6
Cc1cc(/C=N/n2cnnc2)c(C)n1-c1ccc(OCc2ccc(Cl)cc2Cl)cc1,42*
C=CCc1cccc2cc(C(=O)OCC(=O)c3ccccc3)c(=O)oc12,9
COc1ccc(NC(=O)CSc2nc(C)cc(C)n2)cc1,0
CSc1nc2nc(-c3ccccc3)cc(=O)n2[nH]1,-2
Cc1ccccc1N=C1NC(=O)CC(c2ccccc2)S1 (centres undefined),-3
N#CC12CCCCC1CC1CCCCC1(C#N)N2Cc1cccnc1 (centres undefined),2
O=c1cc(-c2ccccc2)nc2nc(CCc3ccccc3)[nH]n12,0
CC(C)c1nc2sc3c(SCC(=O)NCc4ccco4)ncnc3c2c2c1CCC2,29
c1ccc(-c2c(-c3ccccc3)n(Cc3ccco3)c3ncnc(NCCCn4ccnc4)c23)cc1,44*
CCn1c(=O)c(C(=O)NCCCO)c(O)c2ccccc21,-7
Cc1cc(=O)[nH]c(SCC(=O)c2c(N)n(C)c(=O)n(C)c2=O)n1,-6
OC1CCN(c2c3c(nc4cc(-c5ccc(Cl)cc5)nn24)CCC3)CC1,4
CCOc1ccc(/C(O)=C2/C(=O)C(=O)N(c3nc(C)c(C)s3)C2c2ccco2)cc1 (centres undefined),43*
COc1ccc(CCn2c(C)c(C(C)=O)c3cc(OC(=O)c4ccco4)ccc32)cc1OC,-9
CC(C)(C)C(=O)COC(=O)CNC(=O)c1ccc(Oc2ccccc2)cc1,4
COc1cccc(Nc2nc(NCCO)c3ccccc3n2)c1,-7
N#Cc1c(NC(=O)CCn2cnc3ccccc3c2=O)oc(-c2ccccc2)c1-c1ccccc1,8
Cc1nc(=O)c(-c2ccccc2)c(C)n1CCCCCC(=O)O,-8
N#C/C(=C\c1ccc(Cl)cc1)c1nc2ncccc2[nH]1,-3
COc1ccccc1N(C(C)=O)c1nc(C)cc(C)c1C#N,-5
CCC1SC(N)=NC1=O (centres undefined),-6
CC(NC(=O)NCc1cccnc1)(C(F)(F)F)C(F)(F)F,-8
Cc1cc(/C=N/n2cnnc2)c(C)n1-c1ccc(OCc2ccc(Cl)cc2)cc1,33*
O=C(Nc1ccccc1)OCc1cc(-c2ccccc2Cl)on1,12
c1ccc(-c2cn3c(n2)CCC3)cc1,-5
O=C(Cc1cccs1)Nc1ccc(-c2nnc(-c3ccccc3)o2)cc1,-2
COc1cccc(N=Nc2c(N)[nH]n3c(=O)cc(-c4ccccc4)nc23)c1,36*
Cc1ccc(-c2csc(N3CCC(NS(=O)(=O)c4ccc5c(c4)OCCO5)CC3)n2)cc1,5
